Assay outcomes: PubChem, National Center for Advancing Translational Sciences (NCATS)
TSHR antagonist: blocks TSH signaling through the human TSH receptor. P16473. TSHR-expressing cells, TSH-stimulated cAMP HTRF, 2 h; stronger effect = lower value. activity change, negative = inhibition, % at 11.5 µM. actives 0.2% (n = 330,000). AID 504810;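 active = activity change below a set negative limit, meaning inhibition stronger than a set level, cut at about -70% in these data; inconclusive = activity change between two set negative limits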
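TSHR-expressing cells were treated with compounds, then stimulated with TSH at EC80 (4nM final) for 2 hours at 37 deg C. Cellular cAMP was measured by HTRF competition between lysate cAMP and cAMP-d2 for a cryptate-labelled anti-cAMP antibody.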
Vif-APOBEC3G blk: Vif-A3G binding inhibition. actives 0.076% (n = 410,000). Q9HC16. AID 602310. Potency, µM (top dose mostly 46.1 µM), hits mostly inhibitors. HeLa A3G-eYFP + Vif (tagged APOBEC3G with the HIV-1 protein that degrades it), YFP fluorescence, overnight; note: nearly all actives have a fitted effect of over 60% in size
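HeLa cells stably expressing Vif and C-terminally eYFP-tagged A3G, seeded overnight at 37 deg C, then exposed to compound by pintool overnight at 37 deg C. Rise in yellow fluorescence (Ex 488/Em 500-530, Acumen) marks blocked Vif-driven A3G degradation.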
Vif-APOBEC3F blk: blocks the Vif interaction with APOBEC3F | HeLa A3F-eYFP + Vif (tagged APOBEC3F with the HIV-1 protein that degrades it), YFP fluorescence increase | Potency, µM (doses to about 46.1 µM) | actives 0.2% (n = 390,000) | AID 602313; note: nearly all actives have a fitted effect of over 65% in size
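Fluorescence increase (Ex 488/Em 500-530) after overnight compound treatment at 37 deg C flags inhibition of Vif-driven A3F-eYFP loss in stable HeLa A3F-eYFP/Vif cells seeded overnight beforehand.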
PLK1 PBD block: blocks phosphopeptide binding to human PLK1 polo-box domain | Plk1 PBD binding of FITC phosphopeptide, fluorescence polarization | P53350 | Potency, µM, most hits filed as inhibitors | actives 2.8% (n = 360,000) | AID 720504; note: series mostly up to about 57 µM; nearly all actives have a fitted effect of over 65% in size
VDR inhibitor: vitamin D3 receptor (human) inhibition; P11473; Potency, µM, hits mostly inhibitors; actives 0.93% (n = 400,000); VDR-SRC2-3 peptide fluorescence polarization, 2 h; AID 504847
Target sequence (P11473 whole entry, looked up): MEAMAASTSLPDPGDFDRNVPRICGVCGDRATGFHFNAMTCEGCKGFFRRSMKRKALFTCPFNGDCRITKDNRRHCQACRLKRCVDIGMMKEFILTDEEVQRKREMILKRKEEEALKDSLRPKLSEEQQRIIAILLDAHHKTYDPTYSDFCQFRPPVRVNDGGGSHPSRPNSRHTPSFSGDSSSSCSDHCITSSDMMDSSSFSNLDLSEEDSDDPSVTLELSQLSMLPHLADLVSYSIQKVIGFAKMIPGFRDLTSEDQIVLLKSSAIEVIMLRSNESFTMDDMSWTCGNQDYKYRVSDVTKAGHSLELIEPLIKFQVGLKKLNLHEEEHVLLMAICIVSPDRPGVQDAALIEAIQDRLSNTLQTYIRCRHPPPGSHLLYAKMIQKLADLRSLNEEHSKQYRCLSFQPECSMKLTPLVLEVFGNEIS
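Reagent solutions, kept cold and dark, are dispensed first; compounds are then pinned in at 23 nl, plates briefly spun, and incubated 2 h at ambient temperature. Inhibition of VDR–SRC2-3 peptide binding is read by fluorescence polarization.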
TbPYK inh: Trypanosoma brucei pyruvate kinase inhibition, cherry-pick confirmation; shares compounds with PLK1 PBD block; recombinant TbPYK, Kinase-Glo ATP luminescence; Potency, µM (titrated, usually from 76.9 µM), actives largely listed as inhibitors; actives 67% (n = 890); AID 720569; note: nearly all actives have a fitted effect of over 70% in size
TbPYK ADP-Glo: TbPYK inhibition, orthogonal confirmation; shares compounds with PLK1 PBD block; actives 62% (n = 890); recombinant TbPYK, ADP-Glo luminescence, 60 min; Potency, µM (highest dose often 76.9 µM), usual class: inhibitors; note: nearly all actives have a fitted effect of over 75% in size
A number is an active result; - = inactive; ? = inconclusive; . = not tested or not shown. An excerpt weighted towards active compounds, which were near 3.1% of everything screened. Unless noted, calls come from the whole dose curve; as a rule, active = well fitted curve in the direction sought with a large enough effect; inconclusive = small, poorly fitted or top-dose-only effect, or another doubt; inactive = no such curve, though single readings can be large; an effect the other way counts as inactive or inconclusive.

SMILES	TSHR antagonist	Vif-APOBEC3G blk	Vif-APOBEC3F blk	PLK1 PBD block	VDR inhibitor	TbPYK inh	TbPYK ADP-Glo
O=C1NC(=O)N(c2ccccc2)C(=O)/C1=C\c1ccc([N+](=O)[O-])s1	-	-	?	5.3µM	40µM	7.9µM	13µM
O=C(c1ccncc1)N1CCC[C@@]2(CCN(Cc3nccs3)C2)C1	.	.	.	.	-	.	.
O=C1NC(=O)N(c2ccccc2)C(=O)/C1=C\C=C\c1ccccc1	-	?	-	1.2µM	?	13µM	?
CCOC(=O)c1c(C)n(Cc2ccc(F)cc2)c2ccc(O)cc12	-	-	-	-	-	?	18µM
O=C1NC(=O)C(=Cc2cccs2)C(=O)N1	.	-	-	2.7µM	?	14µM	32µM
CC(=O)n1cc(C=C2C(=O)NC(=O)NC2=O)c2ccccc21	-	-	-	4.2µM	?	22µM	35µM
CCOc1ccccc1N1C(=O)NC(=O)/C(=C/c2ccc3c4c(cccc24)CC3)C1=O	-	-	-	6.7µM	?	?	?
O=C1NC(=O)C(=Cc2ccc(OCC(=O)N3CCOCC3)cc2)C(=O)N1	-	-	-	27µM	-	18µM	?
CC1=NN(c2ccccc2)C(=O)C1/C=C1\C(=O)NC(=O)N(c2cc(C)cc(C)c2)C1=O (configuration not stated)	-	-	-	-	-	.	.
CC[C@@H]1[C@@H]2C[C@H]3[C@H]4N(C)c5ccccc5[C@@]45C[C@@H]([C@@H]2[C@@H]5O)N3[C@H]1O	.	.	.	.	-	.	.
Cn1cccc1/C=C1/C(=O)NC(=S)N(Cc2ccc(F)cc2)C1=O	-	-	-	0.67µM	?	3.5µM	?
COc1ccccc1CN1CC[C@@]2(CCCN(C(=O)Oc3ccccc3)C2)C1	.	.	.	.	-	.	.
Cc1cccc(Oc2nc3c(C)cccn3c(=O)c2/C=C(\C#N)c2nc3ccccc3s2)c1	.	-	-	.	?	.	.
CCN(CC(=O)Nc1ccccc1C(F)(F)F)C(=O)CCSc1ccc(F)cc1	-	-	?	-	-	.	.
O=C1NC(=O)N(c2ccc(F)cc2)C(=O)/C1=C/c1ccsc1	-	-	-	6.7µM	?	?	-
O=C(O)CCn1cc(C=C2C(=O)NC(=O)NC2=O)c(-c2ccc(Br)cc2)n1	-	-	-	2.7µM	-	14µM	28µM
CCOC(=O)c1c(C)n(Cc2ccc3c(c2)OCO3)c2ccc(O)cc12	-	-	-	-	-	.	.
CC1=NN(c2ccccc2)C(=O)C1/C=C1/C(=O)NC(=O)N(c2cccc(C)c2)C1=O (configuration not stated)	-	.	.	.	.	.	.
Cc1cccc(N2C(=O)NC(=O)/C(=C\c3ccc4c(c3)CCCN4Cc3ccccc3)C2=O)c1	-	-	-	?	?	.	.
O=C(O)c1c(C(=O)O)c(-c2ccc(Br)cc2)n2c1CSC2	-	-	-	-	?	.	.
CC(O)C(C)OC(=O)[C@@H]1C[C@@H]2c3cccc4c3c(cn4C(C)C)C[C@H]2N(C)C1 (some centres not stated)	.	.	.	.	-	.	.
O[C@@H]1[C@@H]2O[P@@](O)(=S)OC[C@H]2O[C@H]1n1cnc2cc(Cl)c(Cl)cc21	.	.	.	.	-	.	.
COc1ccc2c3c1OC1C[C@@H](O)C=C[C@@]31CCN(C)C2 (some centres not stated)	.	.	.	.	-	.	.
Cc1ccc(-c2nn(Cc3ccccc3)cc2C=O)cc1	-	-	-	-	-	.	.
COc1cccc(N2C(=O)NC(=O)/C(=C/c3ccc4c5c(cccc35)CC4)C2=O)c1	-	.	.	.	.	.	.
SMILES	TSHR antagonist	Vif-APOBEC3G blk	Vif-APOBEC3F blk	PLK1 PBD block	VDR inhibitor	TbPYK inh	TbPYK ADP-Glo
CC(C)(O)[C@@H]1[C@H]2OC(=O)[C@@H]1[C@]1(O)C[C@H]3O[C@]34C(=O)O[C@H]2[C@@]14C (tested in a mixture with another compound)	.	.	.	.	-	.	.
N#CCCN	-	.	.	.	-	.	.
CN1CCCC2(CCN(C(=O)c3ccco3)CC2)C1	.	.	.	.	-	.	.
COc1ccc(-c2ccc(OC)c(OC)c2OC)cc1	.	?	-	-	-	.	.
CCCc1[nH]nc2c1C(CCC)C(C#N)=C(N)O2 (configuration not stated)	-	-	-	-	?	.	.
O=C1NC(=O)C(=Cc2csc3ccccc23)C(=O)N1	-	-	-	2.1µM	35µM	16µM	32µM
Clc1ccc(C2CC3CCC2N3)cn1 (configuration not stated)	.	.	.	.	-	.	.
COc1ccc(OC)c(N2C(=O)NC(=O)/C(=C\c3ccc([N+](=O)[O-])s3)C2=O)c1	-	-	-	2.7µM	?	2.8µM	?
CCOC(=O)CSCCOc1ccc(C=C2C(=O)NC(=O)NC2=O)cc1OC	-	-	-	8.4µM	?	16µM	?
CCN(CC)C(=O)c1ccc2c(c1)C1C=CCC1C(C(=O)O)N2 (configuration not stated)	-	-	-	7.5µM	?	4µM	?
Cc1ccc(N2C(=O)NC(=O)/C(=C/c3ccoc3)C2=O)cc1	-	?	?	2.7µM	-	?	-
Cc1cccn2c(=O)c(/C=C(\C#N)c3nc4ccccc4s3)c(Oc3ccc(F)cc3)nc12	.	-	-	.	?	.	.
CNC(C)[C@H](O)c1ccccc1 (some centres not stated)	.	.	.	.	-	.	.
O=C1NC(=O)N(c2cccc(Br)c2)C(=O)/C1=C/c1ccsc1	-	?	?	2.4µM	?	?	?
CCCCN1C(=O)/C(=C/c2ccc(N(C)C)cc2)C(=O)N(Cc2ccco2)C1=O	-	?	?	?	-	.	.
NCC(=O)c1ccc(Br)cc1	.	-	.	.	.	.	.
COc1cc(/C=C2\C(=O)NC(=O)N(c3ccccc3)C2=O)cc(OC)c1OC	-	-	-	13µM	?	?	?
O=C1NC(=O)C(=Cc2ccc(SC3CCCCC3)o2)C(=O)N1	-	-	?	0.6µM	?	28µM	40µM
CCOC(=O)c1ccccc1C(=O)OCC	.	-	-	-	-	.	.
COc1ccc(CN2C(=O)NC(=O)/C(=C/c3ccc(OC)c(OC)c3OC)C2=O)cc1	-	-	-	8.4µM	?	28µM	?
COc1ccc(N2C(=O)/C(=C/c3ccc(C)o3)C(=O)NC2=S)c(OC)c1	-	-	-	11µM	-	1.4µM	13µM
O=C1NC(=O)C(=Cc2ccsc2)C(=O)N1	-	-	-	6.7µM	-	14µM	?
COc1ccc(CN2C(=O)NC(=O)/C(=C/c3cc(OC)c(OC)c(OC)c3)C2=O)cc1	-	-	-	12µM	?	?	-
